# Publication PMC11062922 (Nature Chemical Biology, 2023)
# Like-named read-outs stand apart in the source and are kept apart here.
# Experiments:
# Design in all cases: species or system human, MV4-11 + K-562 + COLO205 + SK-N-BE2 + OVCAR-8
# [1] = tested on: CDK16; conditions: read-out: apparent Kd, n = 1
# [2] = tested on: MAPK10; conditions: read-out: apparent Kd, n = 1
# [3] = tested on: MAPK9; conditions: read-out: apparent Kd; compound concentrations:100 nM and 1000 nM (sheet 'Samples'); n = 1
# [4] = tested on: PIP4K2C; conditions: read-out: apparent Kd, n = 1
# [5] = tested on: CAMKK2; conditions: read-out: apparent Kd, n = 1
# [6] = tested on: CHEK1; conditions: read-out: apparent Kd, n = 1
# [7] = tested on: EPHA4; conditions: read-out: apparent Kd, n = 1
# [8] = tested on: EPHA5; conditions: read-out: apparent Kd, n = 1
# [9] = tested on: EPHB2; conditions: read-out: apparent Kd, n = 1
# [10] = tested on: EPHB4; conditions: read-out: apparent Kd, n = 1
# [11] = tested on: PRKAG2; conditions: read-out: apparent Kd; compound concentrations:100 nM and 1000 nM (sheet 'Samples'); n = 1
# [12] = tested on: TNK1; conditions: read-out: apparent Kd, n = 1
# [13] = tested on: ATM; conditions: read-out: apparent Kd; compound concentrations: 100 nM and 1000 nM (sheet 'Samples'), CATDS: 4.4938913040114402E-2; n = 1
# [14] = tested on: CSNK1D; conditions: read-out: apparent Kd; compound concentrations: 100 nM and 1000 nM (sheet 'Samples'), CATDS: 9.4015783065552402E-2; n = 1
# [15] = tested on: PRKACA; conditions: read-out: apparent Kd; compound concentrations: 100 nM and 1000 nM (sheet 'Samples'), CATDS: 2.91010350116075E-2; n = 1
# [16] = compound concentrations:100 nM and 1000 nM (sheet 'Samples')
smiles,measurement,setting,value
CN(C)CC(O)COc1ccc(Nc2nccc(-c3cnn4nc(N5CCOCC5)ccc34)n2)cc1 (stereo not drawn) [GW767488X],potency estimated from few doses,[1]; [16],262 nM
same,potency estimated from few doses,[2]; [16],107 nM
same,potency estimated from few doses,[3],134 nM
same,potency estimated from few doses,[4]; [16],1440 nM
CC(=O)N[C@@H](Cc1ccc(OP(=O)(O)O)cc1)C(=O)N[C@H]1CCC(=O)N2CCC[C@@H](C(=O)NCc3ccc(Cl)cc3)N2C1=O [RO0325308-000],potency estimated from few doses,[5]; [16],1320 nM
same,potency estimated from few doses,[6]; [16],1950 nM
same,potency estimated from few doses,[7]; [16],843 nM
same,potency estimated from few doses,[8]; [16],770 nM
same,potency estimated from few doses,[9]; [16],56.3 nM
same,potency estimated from few doses,[10]; [16],59.9 nM
same,potency estimated from few doses,[4]; [16],1270 nM
same,potency estimated from few doses,[11],570 nM
same,potency estimated from few doses,[12]; [16],468 nM
Cc1ccccc1-n1ncc(C(=O)c2ccccc2)c1N [RO1151248-000],potency estimated from few doses,[13],302 nM
same,potency estimated from few doses,"[5]; compound concentrations: 100 nM and 1000 nM (sheet 'Samples'), CATDS: 1.8448697661517601E-2",1790 nM
same,potency estimated from few doses,"[6]; compound concentrations: 100 nM and 1000 nM (sheet 'Samples'), CATDS: 1.9023399407062401E-2",1630 nM
same,potency estimated from few doses,"[7]; compound concentrations: 100 nM and 1000 nM (sheet 'Samples'), CATDS: 2.34305639617714E-2",955 nM
same,potency estimated from few doses,"[8]; compound concentrations: 100 nM and 1000 nM (sheet 'Samples'), CATDS: 2.3755462861685599E-2",926 nM
same,potency estimated from few doses,"[9]; compound concentrations: 100 nM and 1000 nM (sheet 'Samples'), CATDS: 2.84737750154796E-2",640 nM
same,potency estimated from few doses,"[10]; compound concentrations: 100 nM and 1000 nM (sheet 'Samples'), CATDS: 3.0398268163298901E-2",567 nM
same,potency estimated from few doses,"[12]; compound concentrations: 100 nM and 1000 nM (sheet 'Samples'), CATDS: 3.5283149780083803E-2",439 nM
CCN(CC)Cc1ccc(Nc2nccc(-c3cnn4ncccc34)n2)cc1 [GW780056X],potency estimated from few doses,"[1]; compound concentrations: 100 nM and 1000 nM (sheet 'Samples'), CATDS: 4.3242463436831802E-2",196 nM
same,potency estimated from few doses,[14],47.8 nM
same,potency estimated from few doses,"[2]; compound concentrations: 100 nM and 1000 nM (sheet 'Samples'), CATDS: 3.1976328377255003E-2",371 nM
Cl.Cl.NC(CNC(=O)c1cc(Br)c(-c2ccnc3[nH]ccc23)s1)c1ccccc1.NC(CNC(=O)c1cc(Br)c(-c2ccnc3[nH]ccc23)s1)c1ccccc1 (stereo not drawn) [GSK1322949A],potency estimated from few doses,[15],1300 nM
Cc1cc(-c2ccnc(Nc3cccc(C#N)c3)n2)cc(C)c1O [GSK1440913A],potency estimated from few doses,"[2]; compound concentrations: 100 nM and 1000 nM (sheet 'Samples'), CATDS: 8.7033733779345604E-2",990 nM
same,potency estimated from few doses,"[4]; compound concentrations: 100 nM and 1000 nM (sheet 'Samples'), CATDS: 0.18719100340522599",168 nM
